Measurements as given in the supplement of paper PMC3545927.
This is one part of the list. The hit rate among all sequences tested is not known here.

B1: HC260 (peptide)
chain: CAGLYHVTNDAGNASASA
B2: HC791 (peptide)
chain: CATLGFGAYMAGNASASA
B3: FS-2311 (peptide)
chain: CARSRREASGAGNASASA
B4: FS-3210 (peptide)
chain: CARSRRPADTAGNASASA
B5: FS-1673 (peptide)
chain: CAKSARSVRAAGNASASA
B6: FS-3116 (peptide)
chain: CARVCRCARAAGNASASA
B7: FS-1389 (peptide)
chain: CAQPARSVRLAGNASASA
B8: FS-811 (peptide)
chain: CAKPAKSARSAGNASASA
B9: FS-1573 (peptide)
chain: CASSSRDPRAAGNASASA
B10: FS-2643 (peptide)
chain: CARARRDPRAAGNASASA
B11: HC1444 (peptide)
chain: CAVQPEKGGRAGNASASA
B12: HC1803 (peptide)
chain: CADAMEECSQAGNASASA
B13: HC2065 (peptide)
chain: CAVVCCSMLYAGNASASA
B14: HC1190 (peptide)
chain: CATFPINAYTAGNASASA
B15: FS-2383 (peptide)
chain: CARSRRSQINAGNASASA
B16: FS-2819 (peptide)
chain: CARSRRSAFHAGNASASA
B17: FS-3238 (peptide)
chain: CARSRRSYSCAGNASASA
B18: FS-3183 (peptide)
chain: CARAPRSPRAAGNASASA
B19: FS-2251 (peptide)
chain: CARAPRSKVPAGNASASA
B20: FS-2309 (peptide)
chain: CARSLRSQIRAGNASASA
B21: FS-3080 (peptide)
chain: CARSGRSIINAGNASASA
B22: FS-2546 (peptide)
chain: CARAPRDSDAAGNASASA
B23: FS-1794 (peptide)
chain: CARSRRSPRAAGNASASA
B24: HC378 (peptide)
chain: CATGWLAGLFAGNASASA
B25: HC1940 (peptide)
chain: CATTPCSGSCAGNASASA
B26: HC366 (peptide)
chain: CAVQLINTNGAGNASASA
B27: HC1326 (peptide)
chain: CARTVVLTESAGNASASA
B28: FS-99 (peptide)
chain: CATPSRAGRAAGNASASA
B29: WN3 (peptide)
chain: CAQKKRGGPAAGNASASA
B30: HC1038 (peptide)
chain: CAQKLETFWAAGNASASA
B31: FS-1425 (peptide)
chain: CATPSRMIRTAGNASASA
B32: FS-203 (peptide)
chain: CATPSRCVRIAGNASASA
B33: FS-1152 (peptide)
chain: CAQPARIGRAAGNASASA
B34: HC1626 (peptide)
chain: CALLARGGRAAGNASASA
B35: HC1537 (peptide)
chain: CAAASLRAFTAGNASASA
B36: HC1696 (peptide)
chain: CAMGECSQHLAGNASASA
B37: HC102 (peptide)
chain: CAVVCCGMSYAGNASASA
B38: HC1595 (peptide)
chain: CAGACYSIEPAGNASASA
B39: HC1810 (peptide)
chain: CADVMEECSQAGNASASA
B40: HC2211 (peptide)
chain: CAEVVTSDWVAGNASASA
B41: HC249 (peptide)
chain: CAFLLALLSCAGNASASA
B42: FS-130 (peptide)
chain: CAHANRTGRAAGNASASA
B43: HC748 (peptide)
chain: CAHAVGIFRAAGNASASA

Target: furin, P09958
Experiment: furin cleavage Z-score vs untreated control; higher = more cleavage, active = 3.5 or more, inactive = 1 or less, 8 variable residues between constant flanks
Summary of the method: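 Purified furin cleaved 8-mer peptides that were fused to a cDNA oligonucleotide and held on magnetic beads by their N-terminus. Each 0.01 ml reaction used a 1:10 enzyme:substrate ratio in 50 mM HEPES pH 7.5 with CaCl2 and NaCl and ran 7.5, 15 or 30 min. Released DNA was adapter-tagged by PCR and sequenced, and read counts gave abundance. The cleavage Z-score came from log counts against furin-free reactions, lowess-adjusted and scaled by median absolute deviation.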

Chain of furin, P09958 (P09958 whole entry): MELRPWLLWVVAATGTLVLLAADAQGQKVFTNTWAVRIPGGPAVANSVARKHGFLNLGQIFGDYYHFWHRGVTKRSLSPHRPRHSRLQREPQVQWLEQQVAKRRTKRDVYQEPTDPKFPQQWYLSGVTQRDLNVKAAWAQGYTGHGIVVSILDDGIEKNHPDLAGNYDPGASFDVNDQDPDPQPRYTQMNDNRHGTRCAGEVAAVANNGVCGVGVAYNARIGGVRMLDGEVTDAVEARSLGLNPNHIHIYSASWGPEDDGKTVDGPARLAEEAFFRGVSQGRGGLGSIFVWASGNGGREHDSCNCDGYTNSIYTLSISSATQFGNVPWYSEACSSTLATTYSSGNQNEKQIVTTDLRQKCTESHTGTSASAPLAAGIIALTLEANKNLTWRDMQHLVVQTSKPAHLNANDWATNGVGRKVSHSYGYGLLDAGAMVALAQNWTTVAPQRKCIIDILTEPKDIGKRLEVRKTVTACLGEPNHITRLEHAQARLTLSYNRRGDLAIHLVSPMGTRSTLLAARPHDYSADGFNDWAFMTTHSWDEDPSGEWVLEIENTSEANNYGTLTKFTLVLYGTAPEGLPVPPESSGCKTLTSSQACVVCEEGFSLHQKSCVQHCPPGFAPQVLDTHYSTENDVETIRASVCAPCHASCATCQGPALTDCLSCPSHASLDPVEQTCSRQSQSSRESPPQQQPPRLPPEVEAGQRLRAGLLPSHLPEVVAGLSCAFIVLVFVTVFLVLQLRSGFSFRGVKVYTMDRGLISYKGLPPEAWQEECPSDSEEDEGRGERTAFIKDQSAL

Row | Sequence | furin cleavage Z-score (7.5 min) | furin cleavage Z-score (15 min) | furin cleavage Z-score (30 min)
1 | B1 | 0.615 (inactive) | -1.34 (inactive) | -0.664 (inactive)
2 | B2 | 0.163 (inactive) | -1.28 (inactive) | 0.49 (inactive)
3 | B3 | 3.7 (active) | 2.31 | 2.33
4 | B4 | -0.916 (inactive) | -0.606 (inactive) | -2.54 (inactive)
5 | B5 | 6.74 (active) | 6.73 (active) | 7 (active)
6 | B6 | 5.97 (active) | 5.83 (active) | 6.08 (active)
7 | B7 | -0.0259 (inactive) | 0.85 (inactive) | 0.452 (inactive)
8 | B8 | -0.364 (inactive) | -0.316 (inactive) | 0.253 (inactive)
9 | B9 | -1.14 (inactive) | 0.526 (inactive) | 1.07
10 | B10 | 9.64 (active) | 9.59 (active) | 9.18 (active)
11 | B11 | -2.15 (inactive) | -2.12 (inactive) | -0.412 (inactive)
12 | B12 | -1.34 (inactive) | 0.113 (inactive) | -0.929 (inactive)
13 | B13 | -0.464 (inactive) | -0.469 (inactive) | -1.46 (inactive)
14 | B14 | -0.0204 (inactive) | -1.04 (inactive) | -0.568 (inactive)
15 | B15 | 1.8 | 3.75 (active) | 2.57
16 | B16 | 8.26 (active) | 9.19 (active) | 8.92 (active)
17 | B17 | 0.584 (inactive) | 1.19 | 2.38
18 | B18 | 9.2 (active) | 8.63 (active) | 8.05 (active)
19 | B19 | 0.556 (inactive) | 0.0997 (inactive) | 1.62
20 | B20 | 0.116 (inactive) | -1.95 (inactive) | 0.712 (inactive)
21 | B21 | -0.514 (inactive) | 0.929 (inactive) | 1.74
22 | B22 | -0.983 (inactive) | 0.168 (inactive) | 0.352 (inactive)

Row | Sequence | furin cleavage Z-score (7.5 min) | furin cleavage Z-score (15 min) | furin cleavage Z-score (30 min)
23 | B23 | 11.3 (active) | 13.6 (active) | 9.99 (active)
24 | B24 | 1 | 1.08 | 0.703 (inactive)
25 | B25 | -1.36 (inactive) | -1.27 (inactive) | -2.07 (inactive)
26 | B26 | 0.569 (inactive) | -1.46 (inactive) | 0.762 (inactive)
27 | B27 | 0.659 (inactive) | 0.273 (inactive) | -0.545 (inactive)
28 | B28 | 3.27 | 3.92 (active) | 2.86
29 | B29 | 0.322 (inactive) | -1.02 (inactive) | 0.637 (inactive)
30 | B30 | 2.24 | -0.183 (inactive) | -1.19 (inactive)
31 | B31 | 4.04 (active) | 5.44 (active) | 5.33 (active)
32 | B32 | 0.645 (inactive) | -1.67 (inactive) | -0.417 (inactive)
33 | B33 | 5.34 (active) | 7.28 (active) | 7.16 (active)
34 | B34 | 3.15 | 3.33 | 3.52 (active)
35 | B35 | -0.944 (inactive) | -0.499 (inactive) | -0.478 (inactive)
36 | B36 | 2.31 | 0.612 (inactive) | 1.45
37 | B37 | -1.2 (inactive) | -0.443 (inactive) | -0.831 (inactive)
38 | B38 | -0.464 (inactive) | -0.533 (inactive) | -1.27 (inactive)
39 | B39 | 0.0621 (inactive) | 0.463 (inactive) | -0.158 (inactive)
40 | B40 | -1.36 (inactive) | -1.03 (inactive) | -1.22 (inactive)
41 | B41 | -0.759 (inactive) | -1.73 (inactive) | -0.995 (inactive)
42 | B42 | 3.34 | 5.9 (active) | 5.93 (active)
43 | B43 | -0.783 (inactive) | -0.538 (inactive) | 0.453 (inactive)
